From PubChem BioAssay (EPA / NIEHS)
The source made the active and inactive calls. How the source made its calls: active means hit-call score of the fitted dose curve at least 0.9, where 1 is the maximum; inactive means score below 0.9.

How the values were obtained:
[1] = BSK_hDFCGF_SRB: Viability Assessment in the BioMAP Diversity Plus: hDFCGF Assay (AID 2283061); conditions: primary human foreskin fibroblasts;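 further: cells exposed to compound for 24 h before the read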
Summary of the method: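 Human foreskin fibroblasts in 96-well plates were treated 24 h. Total protein was measured by 0.1% SRB staining after 10% TCA fixation, read at 560 nm. Data were fitted bidirectionally against DMSO.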

[2] = read-out: TIMP metallopeptidase inhibitor 1 (TIMP1), TIMP1 (gene 7076); assay: BSK_hDFCGF_TIMP1: BioMAP Diversity Plus: hDFCGF Assay for TIMP metallopeptidase inhibitor 1 (TIMP1) Biomarker Activity (AID 2283062); conditions: primary human foreskin fibroblasts; actives raise or lower the signal
Summary of the method: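 Human foreskin fibroblast primary cultures dosed for 24 h; secreted/surface TIMP-1 quantified by ELISA. Bidirectional curve fitting against DMSO baseline; cytotoxicity tracked in parallel cultures by SRB total-protein staining.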

[3] = read-out: Monokine induced gamma interferon (MIG), CXCL9 (gene 4283); assay: BSK_hDFCGF_MIG: BioMAP Diversity Plus: hDFCGF Assay for Monokine induced gamma interferon (MIG) Biomarker Activity (AID 2283063); conditions: primary human foreskin fibroblasts; actives raise or lower the signal
Summary of the method: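 MIG/CXCL9 measured by ELISA 24 h after dosing primary human skin fibroblasts. Activity fitted in both directions against DMSO controls. Cytotoxicity was checked in parallel cultures by SRB staining read at 560 nm.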

[4] = read-out: Matrix Metallopeptidase 1 (MMP1), MMP1 (gene 4312); assay: BSK_hDFCGF_MMP1: BioMAP Diversity Plus: hDFCGF Assay for Matrix Metallopeptidase 1 (MMP1) Biomarker Activity (AID 2283064); conditions: primary human foreskin fibroblasts; actives raise or lower the signal
Summary of the method: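 hDFCGF primary fibroblasts (human foreskin); chemical added; 24 h; MMP1 by ELISA; bidirectional fit vs DMSO.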

[5] = read-out: Vascular cell adhesion molecule 1 (VCAM1), VCAM1 (gene 7412); assay: BSK_hDFCGF_VCAM1: BioMAP Diversity Plus: hDFCGF Assay for Vascular cell adhesion molecule 1 (VCAM1) Biomarker Activity (AID 2283065); conditions: primary human foreskin fibroblasts; actives raise or lower the signal
Summary of the method: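 Human foreskin fibroblast primary cells dosed with chemical, VCAM-1 measured by ELISA at 24 h. Bidirectional curve fitting relative to DMSO as negative control/baseline.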

[6] = read-out: Plasminogen activator inhibitor-1 (PAI1), SERPINE1 (gene 5054); assay: BSK_hDFCGF_PAI1: BioMAP Diversity Plus: hDFCGF Assay for Plasminogen activator inhibitor-1 (PAI1) Biomarker Activity (AID 2283066); conditions: primary human foreskin fibroblasts; actives raise or lower the signal
Summary of the method: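 Human foreskin fibroblast primary cells, 24 h chemical exposure; PAI-1 measured by ELISA. Bidirectional fitting relative to DMSO; parallel cultures stained with SRB for total protein to flag overt cytotoxicity.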

[7] = read-out: Intercellular Adhesion Molecule 1 (ICAM1), ICAM1 (gene 3383); assay: BSK_KF3CT_ICAM1: BioMAP Diversity Plus: KF3CT Assay for Intercellular Adhesion Molecule 1 (ICAM1) Biomarker Activity (AID 2283067); conditions: primary human keratinocytes with fibroblasts; actives raise or lower the signal
Summary of the method: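 Human keratinocyte–foreskin fibroblast co-culture was treated for 24 h. Cell-surface ICAM-1 was quantified by ELISA, fitted bidirectionally relative to DMSO. Cytotoxicity was checked in parallel cultures by SRB total-protein staining.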

[8] = read-out: Interferon-gamma inducible Protein 10 (IP10), CXCL10 (gene 3627); assay: BSK_KF3CT_IP10: BioMAP Diversity Plus: KF3CT Assay for Interferon-gamma inducible Protein 10 (IP10) Biomarker Activity (AID 2283068); conditions: primary human keratinocytes with fibroblasts; actives raise or lower the signal
Summary of the method: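 KF3CT co-culture (keratinocytes + foreskin fibroblasts), 24 h compound, IP-10 by ELISA; bidirectional fit vs DMSO baseline.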

[9] = BSK_KF3CT_SRB: Viability Assessment in the BioMAP Diversity Plus: KF3CT Assay (AID 2283069); conditions: primary human keratinocytes with fibroblasts;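 further: total protein by sulforhodamine B staining as a cytotoxicity measure; read 24 h after compound addition; fitted for both signal gain and loss against DMSO baseline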
Summary of the method: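 Keratinocytes co-cultured with foreskin fibroblasts (human primary); chemical added, 24 h; fix 10% TCA, stain 0.1% SRB, A560. Bidirectional fit vs DMSO.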

[10] = read-out: Interleukin-1 alpha (IL1a), IL1A (gene 3552); assay: BSK_KF3CT_IL1a: BioMAP Diversity Plus: KF3CT Assay for Interleukin-1 alpha (IL1a) Biomarker Activity (AID 2283070); conditions: primary human keratinocytes with fibroblasts; actives raise or lower the signal
Summary of the method: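 Chemicals were dosed onto co-cultured human keratinocytes and foreskin fibroblasts, IL-1a was quantified by ELISA at 24 h, and activity was fitted in both directions relative to DMSO controls.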

[11] = read-out: TIMP metallopeptidase inhibitor 2 (TIMP2), TIMP2 (gene 7077); assay: BSK_KF3CT_TIMP2: BioMAP Diversity Plus: KF3CT Assay for TIMP metallopeptidase inhibitor 2 (TIMP2) Biomarker Activity (AID 2283071); conditions: primary human keratinocytes with fibroblasts; actives raise or lower the signal
Summary of the method: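 Co-culture of human primary keratinocytes and foreskin fibroblasts, measured 24 h after chemical dosing. TIMP-2 quantified by ELISA and fitted in both directions relative to DMSO. Cytotoxicity checked in parallel cultures by SRB total-protein staining.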

[12] = read-out: Transforming growth factor beta 1 (TGFb1), TGFB1 (gene 7040); assay: BSK_KF3CT_TGFb1: BioMAP Diversity Plus: KF3CT Assay for Transforming growth factor beta 1 (TGFb1) Biomarker Activity (AID 2283072); conditions: primary human keratinocytes with fibroblasts; actives raise or lower the signal
Summary of the method: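 Human keratinocyte/foreskin fibroblast co-culture; TGF-b1 measured by ELISA 24 h after dosing, fitted bidirectionally versus DMSO. Cytotoxicity checked in parallel cultures by total protein (SRB staining, 560 nm).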

[13] = read-out: C-C motif chemokine 2 (Homo sapiens) (UniProt P13500); assay: BSK_KF3CT_MCP1: BioMAP Diversity Plus: KF3CT Assay for Monocyte Chemoattractant Protein 1 (MCP1/CCL2) Biomarker Activity (AID 2283073); conditions: primary human keratinocytes with fibroblasts; actives raise or lower the signal
Summary of the method: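 Human keratinocyte–foreskin fibroblast co-culture; MCP-1 measured by ELISA 24 h after dosing. Bidirectional fit vs DMSO; cytotoxicity tracked by SRB total protein in parallel cultures.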

[14] = read-out: Matrix Metallopeptidase 9 (MMP9), MMP9 (gene 4318); assay: BSK_KF3CT_MMP9: BioMAP Diversity Plus: KF3CT Assay for Matrix Metallopeptidase 9 (MMP9) Biomarker Activity (AID 2283074); conditions: primary human keratinocytes with fibroblasts; actives raise or lower the signal
Summary of the method: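 Human keratinocyte/foreskin fibroblast co-culture; compound added; 24 h; MMP-9 by ELISA; bidirectional fit vs DMSO baseline.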

[15] = read-out: urokinase plasminogen activator (uPA), PLAU (gene 5328); assay: BSK_KF3CT_uPA: BioMAP Diversity Plus: KF3CT Assay for urokinase plasminogen activator (uPA) Biomarker Activity (AID 2283075); conditions: primary human keratinocytes with fibroblasts; actives raise or lower the signal
Summary of the method: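 ELISA readout of uPA, analyzed for signal gain or loss relative to DMSO, from a human primary keratinocyte–foreskin fibroblast co-culture measured 24 h after chemical treatment.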

[16] = read-out: CD40, CD40 (gene 958); assay: BSK_LPS_CD40: BioMAP Diversity Plus: LPS Assay for CD40 Biomarker Activity (AID 2283076); conditions: primary human HUVEC with PBMC; actives raise or lower the signal
Summary of the method: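 HUVEC plus PBMC co-culture stimulated with LPS; CD40 quantified by ELISA 24 h after compound dosing. Fitting was bidirectional relative to DMSO. SRB staining of parallel cultures flagged overt cytotoxicity.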

[17] = read-out: E-selectin (Homo sapiens) (UniProt P16581); assay: BSK_LPS_Eselectin: BioMAP Diversity Plus: LPS Assay for Eselectin Biomarker Activity (AID 2283077); conditions: primary human HUVEC with PBMC; actives raise or lower the signal
Summary of the method: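 Human umbilical vein endothelial cells co-cultured with PBMC under LPS stimulation; cell-surface E-selectin measured by ELISA 24 h after dosing. Change in either direction versus DMSO, with SRB total-protein staining in parallel cultures for cytotoxicity.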

[18] = read-out: Interleukin-8 (IL8), CXCL8 (gene 3576); assay: BSK_LPS_IL8: BioMAP Diversity Plus: LPS Assay for Interleukin-8 (IL8) Biomarker Activity (AID 2283078); conditions: primary human HUVEC with PBMC; actives raise or lower the signal
Summary of the method: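 Human umbilical vein endothelial cells co-cultured with PBMC, LPS-stimulated, exposed to compound for 24 h. IL-8 quantified by ELISA; fitted in both directions against DMSO, with SRB total-protein staining of parallel cultures for cytotoxicity.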

[19] = BSK_LPS_SRB: Viability Assessment in the BioMAP Diversity Plus: LPS Assay (AID 2283079); conditions: primary human HUVEC with PBMC;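 further: total protein by sulforhodamine B absorbance as a cytotoxicity measure; measured one day after compound addition; fitted in both directions against DMSO so loss or gain of signal counts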
Summary of the method: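 Co-culture of human umbilical vein endothelial cells and PBMC, read 24 h after dosing. Total protein by 0.1% SRB staining after 10% TCA fixation, absorbance at 560 nm; bidirectional fit against DMSO.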

[20] = read-out: Macrophage colony-stimulating factor (MCSF), CSF1 (gene 1435); assay: BSK_hDFCGF_MCSF: BioMAP Diversity Plus: hDFCGF Assay for Macrophage colony-stimulating factor (MCSF) Biomarker Activity (AID 2283060); conditions: primary human foreskin fibroblasts; actives raise or lower the signal
Summary of the method: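 Human foreskin fibroblast primary cultures; M-CSF measured by ELISA 24 hours after chemical dosing. Bidirectional fitting relative to DMSO, with overt cytotoxicity tracked by parallel SRB total-protein staining (0.1% SRB, 10% TCA fixation, 560 nm).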

Measured: AC50

E-selectin (Homo sapiens), sequence (P16581 whole entry, looked up): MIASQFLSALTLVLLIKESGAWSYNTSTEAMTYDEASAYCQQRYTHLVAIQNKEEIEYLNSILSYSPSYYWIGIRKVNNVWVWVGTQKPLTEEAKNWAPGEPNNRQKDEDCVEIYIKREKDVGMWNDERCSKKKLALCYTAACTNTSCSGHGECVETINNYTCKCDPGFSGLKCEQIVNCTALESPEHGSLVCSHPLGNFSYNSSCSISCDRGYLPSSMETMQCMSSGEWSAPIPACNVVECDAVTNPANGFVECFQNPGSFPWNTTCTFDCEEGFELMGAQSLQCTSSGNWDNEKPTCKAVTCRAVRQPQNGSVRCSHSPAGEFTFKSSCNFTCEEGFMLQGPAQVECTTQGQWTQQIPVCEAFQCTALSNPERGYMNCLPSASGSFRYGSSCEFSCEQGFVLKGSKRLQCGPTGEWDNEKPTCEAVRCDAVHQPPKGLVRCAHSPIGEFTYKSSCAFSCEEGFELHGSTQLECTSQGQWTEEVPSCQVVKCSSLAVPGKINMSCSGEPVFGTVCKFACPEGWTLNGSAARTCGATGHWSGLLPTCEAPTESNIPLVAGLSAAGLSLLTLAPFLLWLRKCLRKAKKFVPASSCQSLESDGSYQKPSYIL

CC1(C)CC(O)CC(C)(C)N1[O]
inactive: [1] | [2] | [3] | [4] | [5] | [6] | [7] | [8] | [9] | [10] | [11] | [12] | [13] | [14] | [15] | [16] | [17] | [18] | [19]

CCCCCCOC(=O)CCCCC(=O)OCCCCCC
inactive: [20] | [1] | [2] | [4] | [5] | [6] | [7] | [8] | [9] | [10] | [11] | [12] | [13] | [14] | [15] | [16] | [17] | [18] | [19]

CCCCCC1=CCCC1=O
active: [4] 0.016 µM
inactive: [20] | [1] | [2] | [3] | [5] | [6] | [7] | [8] | [9] | [10] | [11] | [12] | [13] | [14] | [15] | [16] | [17] | [18] | [19]

CCOC(=O)C1=NOC(c2ccccc2)(c2ccccc2)C1
inactive: [1] | [2] | [4] | [5] | [6] | [7] | [8] | [9] | [10] | [11] | [13] | [14] | [15] | [16] | [17] | [18] | [19]
active: [12] 0.113 µM

C=CC(=O)NCOCCCC
inactive: [1] | [2] | [4] | [5] | [6] | [7] | [8] | [9] | [10] | [11] | [12] | [13] | [14] | [15] | [16] | [17] | [18] | [19]

CCCCCCC=O
inactive: [1] | [2] | [4] | [5] | [6] | [7] | [8] | [9] | [10] | [11] | [12] | [13] | [14] | [15] | [16] | [17] | [18] | [19]
